# From PubChem BioAssay (NCATS)
# A number with no mark means an inactive call. Inconclusive results are not listed. Where a call stands in place of a potency, no number is given. Activity calls are given as the source filed them. Calls follow the shape of the dose curve; as a rule, active = well fitted curve in the direction sought with a large enough effect; inconclusive = small, poorly fitted or top-dose-only effect, or another doubt; inactive = no such curve, though single readings can be large; an effect the other way counts as inactive or inconclusive.
# Legend:
# [1] = molecular target: Glutathione peroxidase 1 (Homo sapiens) (UniProt P07203); assay: Primary qHTS Assay for Inhibitors of Recombinant Selenoprotein Glutathione Peroxidase 1 (GPX1) (AID 1845191); also: nearly all actives have a fitted effect of over 65% in size
# Glutathione peroxidase 1 (Homo sapiens), sequence (P07203 whole entry, looked up): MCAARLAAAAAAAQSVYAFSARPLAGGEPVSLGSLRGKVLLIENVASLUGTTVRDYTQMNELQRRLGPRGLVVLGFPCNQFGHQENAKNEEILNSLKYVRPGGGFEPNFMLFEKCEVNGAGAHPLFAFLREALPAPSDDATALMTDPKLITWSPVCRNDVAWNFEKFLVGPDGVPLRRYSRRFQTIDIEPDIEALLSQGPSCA
# How it was run: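 GPX1 10 nM, GR 100 nM, GSH 1 mM, NADPH 0.5 mM, CHP 0.5 mM (final). 30-min cpd preincubation, RT. Ex340/Em450 read t=0, t=15 min.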
# [2] = molecular target: Phospholipid hydroperoxide glutathione peroxidase GPX4 (Homo sapiens) (UniProt P36969); assay: Primary qHTS Assay for Inhibitors of Recombinant Selenoprotein Glutathione Peroxidase 4 (GPX4) (AID 1845192); also: nearly all actives have a fitted effect of over 65% in size
# Phospholipid hydroperoxide glutathione peroxidase GPX4 (Homo sapiens), sequence (P36969 whole entry, looked up): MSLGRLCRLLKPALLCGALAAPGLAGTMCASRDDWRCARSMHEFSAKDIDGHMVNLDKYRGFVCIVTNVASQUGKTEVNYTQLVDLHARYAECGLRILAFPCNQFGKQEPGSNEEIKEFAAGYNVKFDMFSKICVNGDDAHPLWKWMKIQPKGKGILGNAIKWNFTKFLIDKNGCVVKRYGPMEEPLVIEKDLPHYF
# How it was run: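 qHTS, GR-coupled: GPX4 200 nM + cpd 30 min RT → GSH 1 mM, NADPH 0.5 mM, GR 100 nM → CHP 0.5 mM start; fluor 340/450 at t0 and t15 min; no-enzyme wells as control.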
# [3] = system: Nanoluciferase (engineered Oplophorus gracilirostris luciferase); assay: Primary Nanoluciferase (NLuc) qHTS assay for identification of artifact compounds. (AID 1845222);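 also: NLuc secreted into diluted conditioned medium of S16 cells; series mostly up to about 54 µM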
# How it was run: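 Using secreted nanoluciferase in S16 culture medium (0.22 um filtered, 1:55 dilution), compounds were preincubated 15 min at RT. Signal was generated with Nano-Glo reagent (1:100) over 5 min.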
# [4] = Primary fluorescence-based thiol-reactive (MSTI) qHTS assay for identification of artifact compounds. (AID 1845221); also: nearly all actives have a fitted effect of over 65% in size; also: potency is read from the fitted curve at half-maximal effect;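 as to activity change, negative = thiol reactive: series mostly up to about 54 µM; thiol-reactive compounds lower the probe fluorescence signal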
# How it was run: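 MSTI probe at 4 uM final in 2% DMSO/PBS pH 7.4; compounds, 1 h at room temperature in dark. Fluorescence Ex/Em 525/598 nm, normalised to Acetyl-MSTI and MSTI, fitted to 4-parameter Hill.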
# [5] = Primary redox qHTS assay for identification of artifact compounds. (AID 1845223)
# How it was run: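 Redox-cycling detection via DTT (250 uM final) oxidation coupled to Amplex Red (25 uM)/HRP (250 mU/mL) in HBSS. 15 min preincubation plus 30 min after DTT, room temperature. Ex/Em 525/598 nm; 4-parameter Hill fit against DMSO and 10 uM DA3003.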
compound,measurement,setting,value
COc1ccc(/C=C/C(=O)O[C@H]2[C@H](O[C@H]3[C@@H]4C=CO[C@@H](O[C@@H]5O[C@H](CO)[C@@H](O)[C@H](O)[C@H]5O)[C@@H]4[C@@]4(CO)O[C@@H]34)O[C@@H](C)[C@H](O)[C@H]2OC(C)=O)cc1,Potency,[1],inactive
same,Potency,[2],inactive
same,Potency,[3],inactive
CS(=O)(=O)N1CCC(NC(=O)c2[nH]ncc2NC(=O)c2c(Cl)cccc2Cl)CC1,Potency,[1],inactive
same,Potency,[2],inactive
same,Potency,[4],inactive
same,Potency,[5],inactive
COc1ccc(F)cc1-c1cc(NC(=O)[C@@H]2CCCNC2)ncc1Cl,Potency,[1],inactive
same,Potency,[2],inactive
same,Potency,[4],inactive
same,Potency,[3],inactive
same,Potency,[5],inactive
O=C1NC(Cc2c[nH]c3ccccc23)C(=O)NC1Cc1cnc[nH]1 (configuration not stated),Potency,[1],inactive
same,Potency,[2],inactive
same,Potency,[4],inactive
same,Potency,[3],inactive
same,Potency,[5],inactive
COc1ccc(/C=C/C(=O)O[C@@H]2[C@@H](O)[C@H](C)O[C@@H](O[C@H]3[C@@H]4C=CO[C@@H](O[C@H]5O[C@@H](CO)[C@H](O)[C@@H](O)[C@@H]5O)[C@@H]4[C@@]4(CO)O[C@@H]34)[C@@H]2OC(C)=O)cc1,Potency,[1],inactive
same,Potency,[2],inactive
same,Potency,[3],inactive
COc1ccc(C2COc3cc(O)ccc3C2)c(O)c1 (configuration not stated),Potency,[1],inactive
same,Potency,[2],inactive
same,Potency,[4],inactive
same,Potency,[3],inactive
same,Potency,[5],inactive
O=C1OCc2cc3cccc(O[C@@H]4O[C@H](CO)[C@@H](O)[C@H](O)[C@H]4O)c3c(O)c21,Potency,[1],inactive
same,Potency,[2],inactive
same,Potency,[4],1.65 µM (active)
same,Potency,[3],inactive
same,Potency,[5],inactive
C/C=C/c1ccc2c(c1)[C@@H](C)[C@H](c1ccc(O)cc1)O2,Potency,[1],inactive
same,Potency,[2],inactive
same,Potency,[4],inactive
same,Potency,[3],inactive
same,Potency,[5],inactive
CC(O)c1cc(C(=O)N[C@@H](C)Cn2ccc(-c3ccc(C#N)c(Cl)c3)n2)n[nH]1 (some centres not stated),Potency,[1],inactive
same,Potency,[2],inactive
same,Potency,[4],inactive
same,Potency,[3],inactive
same,Potency,[5],inactive
C=CC1C(OC2OC(CO)C(O)C(O)C2O)OC=C(C(=O)OC)C1CC(=O)OCC1C(C)C(O)CC1C(CO)COC(=O)CC1C(C(=O)O)=COC(OC2OC(CO)C(O)C(O)C2O)/C1=C\C (configuration not stated),Potency,[1],inactive
same,Potency,[2],inactive
same,"activity change, negative = thiol reactive",[4],7.86% [at 11.5 µM]
same,"activity, negative = inhibition",[3],-0.732% [at 11.6 µM]
same,redox activity (% of DA3003),[5],14.1% [at 11.5 µM]
CC(C(O)/C=C/C(C)(C)O)C1CCC2(C)C3C(=O)C=C4C(CCC(O)C4(C)C)C3(C)CCC12C (configuration not stated),Potency,[1],inactive
same,Potency,[2],inactive
same,Potency,[4],inactive
same,Potency,[3],inactive
same,Potency,[5],inactive
COc1c2c(c(C)c3c1C(=O)OC3)O[C@@]1(C)CCC3(C(C)(C)O)OC(=O)CC[C@]3(C)[C@H]1C2 (some centres not stated),Potency,[1],inactive
same,Potency,[2],inactive
same,Potency,[4],inactive
same,Potency,[3],inactive
same,Potency,[5],inactive
CC(C)c1cc(C(=O)N2CC[C@@H](NC(=O)C3CC3)C2)n[nH]1,Potency,[1],inactive
same,Potency,[2],inactive
same,Potency,[4],inactive
same,Potency,[3],inactive
same,Potency,[5],inactive
COC(=O)CC1CC(c2ccc(O)cc2)=NO1 (configuration not stated),Potency,[1],inactive
same,Potency,[2],inactive
same,Potency,[4],inactive
same,Potency,[5],inactive
OC/C=C/c1ccc(O[C@@H]2O[C@H](CO)[C@@H](O)[C@H](O)[C@H]2O)cc1,Potency,[1],inactive
same,Potency,[2],inactive
same,Potency,[3],inactive
same,Potency,[5],inactive
C/C1=C\CC[C@H](C)CCO[C@@H]2O[C@H](CO[C@@H]3OC[C@](O)(COC1=O)[C@H]3O)[C@@H](O)[C@H](O)[C@H]2O,Potency,[1],inactive
same,Potency,[2],inactive
same,Potency,[5],inactive
C=C1CN(Cc2ccc(C(=O)Nc3ccccc3N)cc2)C(=O)c2ccccc21,Potency,[1],inactive
same,Potency,[2],inactive
same,Potency,[3],inactive
same,Potency,[5],inactive
c1ccc(-c2csc(N3CCOCC3)n2)cc1,Potency,[1],inactive
same,Potency,[2],inactive
same,Potency,[3],inactive
same,Potency,[5],inactive
CC(=O)O[C@@H]1[C@@H](O)[C@H](C)O[C@@H](O[C@H]2[C@@H]3C=CO[C@@H](O[C@@H]4O[C@H](CO)[C@@H](O)[C@H](O)[C@H]4O)[C@@H]3[C@@]3(CO)O[C@@H]23)[C@@H]1OC(=O)/C=C/c1ccccc1,Potency,[1],inactive
same,Potency,[2],inactive
same,Potency,[4],inactive
same,Potency,[3],inactive
same,Potency,[5],inactive
C[C@@H]1O[C@@H](O[C@@H]2[C@@H](O)[C@H](O[C@H]3CC[C@@]4(C)C(CC[C@]5(C)C4CC=C4[C@@H]6CC(C)(C)CC[C@]6(C(=O)O[C@@H]6O[C@H](CO)[C@@H](O)[C@H](O)[C@H]6O)CC[C@]45C)C3(C)C)O[C@H](C(=O)O)[C@H]2O)[C@H](O)[C@H](O)[C@H]1O (some centres not stated),Potency,[1],inactive
same,Potency,[2],inactive
same,"activity change, negative = thiol reactive",[4],312% [at 11.5 µM]
same,"activity, negative = inhibition",[3],2.86% [at 11.6 µM]
same,redox activity (% of DA3003),[5],12.9% [at 11.5 µM]
CN[C@H](CC(C)C)C(=O)N[C@H]1C(=O)N[C@@H](CC(N)=O)C(=O)N[C@H]2C(=O)N[C@H]3C(=O)N[C@H](C(=O)N[C@H](C(=O)O)c4cc(O)cc(O)c4-c4cc3ccc4O)[C@H](O[C@H]3C[C@](C)(N)[C@@H](O)[C@H](C)O3)c3ccc(c(Cl)c3)Oc3cc2cc(c3O[C@@H]2O[C@H](CO)[C@@H](O)[C@H](O)[C@H]2O[C@H]2C[C@](C)(NCc3ccc(-c4ccc(Cl)cc4)cc3)[C@@H](O)[C@H](C)O2)Oc2ccc(cc2Cl)[C@H]1O,Potency,[1],inactive
same,Potency,[2],inactive
same,Potency,[4],inactive
same,Potency,[3],inactive
same,Potency,[5],inactive
CCOC(=O)c1sc(NC(=O)[C@H](C(C)C)n2c(=O)[nH]c3ccccc3c2=O)nc1C,Potency,[1],inactive
same,Potency,[2],inactive
same,Potency,[4],inactive
same,Potency,[5],inactive
Cc1cc(OCc2nnc(SC3CCCC3)n2-c2cccnc2)ccc1-c1ccc(S(C)(=O)=O)cc1,Potency,[1],inactive
same,Potency,[2],inactive
same,Potency,[4],inactive
same,Potency,[3],inactive
same,Potency,[5],inactive
O=S(=O)(Nc1ccccn1)c1ccc(N=Cc2c(O)[nH]c3ccc4ncsc4c23)cc1,outcome,[1],inactive [at 9.52 µM]
same,outcome,[2],inactive [at 9.73 µM]
same,"activity, negative = inhibition",[3],-7.47% [at 11.6 µM]
same,redox activity (% of DA3003),[5],-4.81% [at 11.5 µM]
CCN1CCN(Cc2ccc(NC(=O)c3ccc(C)c(NC(=O)c4cncc(-c5cccs5)c4)c3)cc2C(F)(F)F)CC1,Potency,[1],inactive
same,Potency,[2],inactive
same,Potency,[4],inactive
same,Potency,[3],inactive
same,Potency,[5],inactive
